Our source for the binding signal values is PMC7862700, “An all-to-all approach to the identification of sequence-specific readers for epigenetic DNA modifications on cytosine”.

What all share (assay): DAPPL (digital affinity profiling via proximity ligation, sequencing); 10 mM Tris-HCl pH 7.5, 50 mM NaCl, 1 mM DTT, 4% glycerol, room temperature, 30 min; GST-TFs on glutathione beads, 16-mer random dsDNA library, 0.1% formaldehyde crosslink after washing; high values mean tight binding
Common to all, as to conditions: protein: recombinant; tags: N-terminal GST; dsDNA, one strand shown

For one test, the target named is T1, FLI1 (Homo sapiens, UniProt Q01543 1-452).
T1 sequence: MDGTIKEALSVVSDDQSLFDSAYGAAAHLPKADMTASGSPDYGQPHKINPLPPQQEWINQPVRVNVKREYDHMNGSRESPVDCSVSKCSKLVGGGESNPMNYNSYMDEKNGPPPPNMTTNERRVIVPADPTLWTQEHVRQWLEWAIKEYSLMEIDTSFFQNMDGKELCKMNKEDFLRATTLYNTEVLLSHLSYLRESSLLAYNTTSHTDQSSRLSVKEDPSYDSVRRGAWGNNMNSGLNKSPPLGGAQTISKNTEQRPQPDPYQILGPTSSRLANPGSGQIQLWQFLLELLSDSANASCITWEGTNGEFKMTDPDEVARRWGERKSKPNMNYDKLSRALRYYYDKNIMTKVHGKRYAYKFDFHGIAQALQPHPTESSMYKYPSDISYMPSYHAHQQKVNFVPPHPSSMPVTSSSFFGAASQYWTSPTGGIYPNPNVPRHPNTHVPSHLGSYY
The procedure, abridged:
(§1)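 Human transcription factors carrying a GST fusion were produced in yeast, bound to glutathione beads, tagged with DNA barcodes and pooled together with a tag-only sample. Each pool was held with 200 nmole of a random double-stranded 16-mer DNA library in Tris/NaCl/DTT/glycerol buffer for 30 min at room temperature, then washed, crosslinked in 0.1% formaldehyde, proximity-ligated with BsaI/T4 ligase (1 h, 37 °C), PCR-amplified and sequenced on an Illumina NextSeq500. Binding signal is the read frequency of each hexamer for a given factor divided by its frequency in the tag-only sample.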

Another test has as its target T2, ELK1 (Homo sapiens, UniProt P19419 1-428).
T2 sequence: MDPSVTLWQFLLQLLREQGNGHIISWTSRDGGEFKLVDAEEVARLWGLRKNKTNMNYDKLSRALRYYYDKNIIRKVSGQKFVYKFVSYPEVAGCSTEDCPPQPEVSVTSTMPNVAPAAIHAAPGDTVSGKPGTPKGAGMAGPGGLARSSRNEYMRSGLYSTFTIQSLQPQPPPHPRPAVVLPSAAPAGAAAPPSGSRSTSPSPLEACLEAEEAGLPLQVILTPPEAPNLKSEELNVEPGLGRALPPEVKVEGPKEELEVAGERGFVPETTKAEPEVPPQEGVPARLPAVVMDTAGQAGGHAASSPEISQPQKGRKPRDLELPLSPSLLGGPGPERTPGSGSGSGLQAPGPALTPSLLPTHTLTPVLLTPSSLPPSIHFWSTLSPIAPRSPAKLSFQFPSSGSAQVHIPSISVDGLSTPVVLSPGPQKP
The essentials: as §1

The target in a further test is T3, GABPA (Homo sapiens, UniProt Q06546 1-454).
T3 sequence: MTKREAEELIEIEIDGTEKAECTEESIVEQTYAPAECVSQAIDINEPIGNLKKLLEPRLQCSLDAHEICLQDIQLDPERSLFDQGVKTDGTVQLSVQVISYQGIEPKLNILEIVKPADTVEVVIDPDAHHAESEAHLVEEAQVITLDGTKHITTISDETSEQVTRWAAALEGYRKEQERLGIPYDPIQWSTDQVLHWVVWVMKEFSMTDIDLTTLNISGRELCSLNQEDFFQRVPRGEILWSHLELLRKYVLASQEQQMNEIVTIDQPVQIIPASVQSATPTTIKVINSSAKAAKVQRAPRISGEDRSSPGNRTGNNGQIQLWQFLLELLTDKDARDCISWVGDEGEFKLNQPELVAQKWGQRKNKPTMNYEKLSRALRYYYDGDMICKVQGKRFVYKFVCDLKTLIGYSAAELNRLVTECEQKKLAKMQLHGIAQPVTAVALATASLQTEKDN
The essentials:
as §1

The target in the next test is T4, ERG (Homo sapiens, UniProt P11308 1-479).
T4 sequence: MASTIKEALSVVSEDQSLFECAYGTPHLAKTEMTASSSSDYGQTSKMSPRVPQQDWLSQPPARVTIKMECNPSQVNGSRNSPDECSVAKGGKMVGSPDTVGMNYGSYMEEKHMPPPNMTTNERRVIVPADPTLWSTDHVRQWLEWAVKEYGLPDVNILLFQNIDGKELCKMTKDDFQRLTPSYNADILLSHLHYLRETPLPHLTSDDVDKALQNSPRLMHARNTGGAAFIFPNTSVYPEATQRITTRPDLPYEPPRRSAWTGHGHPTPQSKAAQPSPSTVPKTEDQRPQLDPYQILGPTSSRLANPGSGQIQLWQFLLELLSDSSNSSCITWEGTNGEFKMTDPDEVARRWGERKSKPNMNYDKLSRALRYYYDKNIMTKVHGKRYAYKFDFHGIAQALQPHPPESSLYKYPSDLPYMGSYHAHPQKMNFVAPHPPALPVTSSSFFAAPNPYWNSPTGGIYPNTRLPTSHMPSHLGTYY
The essentials: as §1

A further test has as its target ELF1 (Homo sapiens, UniProt P32519 1-619). The essentials: as §1
The next test deals with T5, EHF (Homo sapiens, UniProt Q9NZC4 1-300).
T5 sequence: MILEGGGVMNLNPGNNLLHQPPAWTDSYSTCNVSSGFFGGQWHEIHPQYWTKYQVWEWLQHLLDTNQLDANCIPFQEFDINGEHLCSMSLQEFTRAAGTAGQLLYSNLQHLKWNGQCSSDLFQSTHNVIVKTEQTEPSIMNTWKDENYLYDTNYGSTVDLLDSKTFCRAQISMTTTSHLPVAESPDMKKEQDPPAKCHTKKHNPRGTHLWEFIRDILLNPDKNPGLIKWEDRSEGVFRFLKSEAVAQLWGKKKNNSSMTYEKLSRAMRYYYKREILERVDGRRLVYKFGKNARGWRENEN
The essentials: as §1

A further test deals with SPI1 (Homo sapiens, UniProt P17947 1-270). The procedure, abridged: as §1
For another test, the target named is SPIB (Homo sapiens, UniProt Q01892 1-262). The essentials: as §1
Another test has as its target T6, ELK3 (Homo sapiens, UniProt P41970 1-407).
T6 sequence: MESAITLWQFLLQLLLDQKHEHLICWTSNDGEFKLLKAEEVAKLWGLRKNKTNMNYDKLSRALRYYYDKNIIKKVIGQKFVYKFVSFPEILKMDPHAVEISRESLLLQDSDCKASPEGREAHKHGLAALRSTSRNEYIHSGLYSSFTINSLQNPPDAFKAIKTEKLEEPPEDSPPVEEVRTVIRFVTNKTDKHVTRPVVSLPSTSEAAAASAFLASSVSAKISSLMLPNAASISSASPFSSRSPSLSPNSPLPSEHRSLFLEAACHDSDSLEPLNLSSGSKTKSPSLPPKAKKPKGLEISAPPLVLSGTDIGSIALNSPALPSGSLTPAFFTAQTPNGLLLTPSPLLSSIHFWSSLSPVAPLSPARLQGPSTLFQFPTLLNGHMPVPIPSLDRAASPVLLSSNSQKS
The procedure, abridged: as §1

SPIB, sequence (Q01892 whole entry): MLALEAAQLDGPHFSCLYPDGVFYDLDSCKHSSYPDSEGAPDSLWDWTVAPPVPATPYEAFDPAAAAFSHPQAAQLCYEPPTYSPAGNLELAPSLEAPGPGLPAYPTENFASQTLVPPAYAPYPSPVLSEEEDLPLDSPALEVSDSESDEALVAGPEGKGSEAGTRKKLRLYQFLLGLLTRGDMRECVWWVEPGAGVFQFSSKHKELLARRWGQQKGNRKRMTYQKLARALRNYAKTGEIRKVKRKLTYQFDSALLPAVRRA
ELF1, sequence (P32519 whole entry): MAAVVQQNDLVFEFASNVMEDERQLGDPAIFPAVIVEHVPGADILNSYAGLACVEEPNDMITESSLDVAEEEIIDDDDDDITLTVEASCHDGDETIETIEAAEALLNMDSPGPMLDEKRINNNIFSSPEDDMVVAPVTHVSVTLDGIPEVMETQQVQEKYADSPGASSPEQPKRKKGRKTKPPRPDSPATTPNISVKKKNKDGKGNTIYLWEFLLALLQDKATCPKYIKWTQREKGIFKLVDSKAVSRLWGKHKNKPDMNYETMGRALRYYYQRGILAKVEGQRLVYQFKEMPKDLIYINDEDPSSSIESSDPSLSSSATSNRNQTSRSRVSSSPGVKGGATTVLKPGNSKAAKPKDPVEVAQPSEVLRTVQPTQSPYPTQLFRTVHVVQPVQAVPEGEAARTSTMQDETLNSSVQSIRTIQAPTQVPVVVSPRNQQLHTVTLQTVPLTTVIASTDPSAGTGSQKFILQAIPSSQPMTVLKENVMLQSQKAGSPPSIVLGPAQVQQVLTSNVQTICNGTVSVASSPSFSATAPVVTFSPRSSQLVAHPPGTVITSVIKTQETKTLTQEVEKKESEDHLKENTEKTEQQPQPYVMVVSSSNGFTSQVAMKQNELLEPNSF

On to CCTGAC, for which the binding signal with FLI1 is 1.49 fold enrichment (6-mer frequency, TF over GST control); with ELK1, 1.57 fold enrichment (6-mer frequency, TF over GST control); with GABPA, 1.49 fold enrichment (6-mer frequency, TF over GST control); with ERG, 1.48 fold enrichment (6-mer frequency, TF over GST control); in the test with ELF1, 1.46 fold enrichment (6-mer frequency, TF over GST control); with EHF, 1.58 fold enrichment (6-mer frequency, TF over GST control). Further, the binding signal was 1.44 fold enrichment (6-mer frequency, TF over GST control) with SPI1; 1.46 fold enrichment (6-mer frequency, TF over GST control) in the test with SPIB; 1.56 fold enrichment (6-mer frequency, TF over GST control) with ELK3.

Take TTATCC: the binding signal was 1.47 fold enrichment (6-mer frequency, TF over GST control) with FLI1; 1.39 fold enrichment (6-mer frequency, TF over GST control) with ELK1; 1.37 fold enrichment (6-mer frequency, TF over GST control) in the test with GABPA; 1.43 fold enrichment (6-mer frequency, TF over GST control) with ERG; 1.31 fold enrichment (6-mer frequency, TF over GST control) with ELF1; 1.52 fold enrichment (6-mer frequency, TF over GST control) in the test with EHF. For the same sequence, the binding signal in the test with SPI1 was 1.41 fold enrichment (6-mer frequency, TF over GST control); in the test with SPIB, 1.54 fold enrichment (6-mer frequency, TF over GST control); with ELK3 it was 1.5 fold enrichment (6-mer frequency, TF over GST control).

On to CCTTGC, for which the binding signal with FLI1 is 1.31 fold enrichment (6-mer frequency, TF over GST control); with ELK1, 1.28 fold enrichment (6-mer frequency, TF over GST control); with GABPA it was 1.33 fold enrichment (6-mer frequency, TF over GST control); with ERG, 1.2 fold enrichment (6-mer frequency, TF over GST control); with ELF1 it was 1.45 fold enrichment (6-mer frequency, TF over GST control); in the test with EHF, 1.28 fold enrichment (6-mer frequency, TF over GST control). Besides, the binding signal is 1.27 fold enrichment (6-mer frequency, TF over GST control) with SPI1; 1.24 fold enrichment (6-mer frequency, TF over GST control) with SPIB; 1.16 fold enrichment (6-mer frequency, TF over GST control) with ELK3.

In the case of TTCCTT, the binding signal with FLI1 was 1.88 fold enrichment (6-mer frequency, TF over GST control); with ELK1, 1.79 fold enrichment (6-mer frequency, TF over GST control); with GABPA it was 1.84 fold enrichment (6-mer frequency, TF over GST control); with ERG, 2.11 fold enrichment (6-mer frequency, TF over GST control); with ELF1, 1.96 fold enrichment (6-mer frequency, TF over GST control); with EHF, 2.02 fold enrichment (6-mer frequency, TF over GST control). The binding signal was 2.25 fold enrichment (6-mer frequency, TF over GST control) in the test with SPI1; 2.01 fold enrichment (6-mer frequency, TF over GST control) with SPIB; 2.09 fold enrichment (6-mer frequency, TF over GST control) in the test with ELK3.

Consider CTGTAC, for which the binding signal with FLI1 was 1.28 fold enrichment (6-mer frequency, TF over GST control); in the test with ELK1 it was 1.31 fold enrichment (6-mer frequency, TF over GST control); with GABPA it was 1.23 fold enrichment (6-mer frequency, TF over GST control); in the test with ERG it was 1.39 fold enrichment (6-mer frequency, TF over GST control); with ELF1, 1.38 fold enrichment (6-mer frequency, TF over GST control); with EHF, 1.33 fold enrichment (6-mer frequency, TF over GST control). For the same sequence, the binding signal was 1.4 fold enrichment (6-mer frequency, TF over GST control) with SPI1; 1.3 fold enrichment (6-mer frequency, TF over GST control) with SPIB; 1.24 fold enrichment (6-mer frequency, TF over GST control) with ELK3.

TTGGTA: the binding signal was 1.23 fold enrichment (6-mer frequency, TF over GST control) with FLI1; 1.3 fold enrichment (6-mer frequency, TF over GST control) in the test with ELK1; 1.22 fold enrichment (6-mer frequency, TF over GST control) in the test with GABPA; 1.13 fold enrichment (6-mer frequency, TF over GST control) with ERG; 1.19 fold enrichment (6-mer frequency, TF over GST control) in the test with ELF1; 1.21 fold enrichment (6-mer frequency, TF over GST control) in the test with EHF. Besides, the binding signal with SPI1 was 1.23 fold enrichment (6-mer frequency, TF over GST control); with SPIB it was 1.33 fold enrichment (6-mer frequency, TF over GST control); with ELK3 it was 1.2 fold enrichment (6-mer frequency, TF over GST control).

As for TTGATG, the binding signal with FLI1 is 1.45 fold enrichment (6-mer frequency, TF over GST control); with ELK1 it was 1.82 fold enrichment (6-mer frequency, TF over GST control); in the test with GABPA, 1.72 fold enrichment (6-mer frequency, TF over GST control); with ERG it was 1.61 fold enrichment (6-mer frequency, TF over GST control); with ELF1, 1.64 fold enrichment (6-mer frequency, TF over GST control); with EHF, 1.65 fold enrichment (6-mer frequency, TF over GST control). In addition, the binding signal was 1.51 fold enrichment (6-mer frequency, TF over GST control) with SPI1; 1.62 fold enrichment (6-mer frequency, TF over GST control) with SPIB; 1.52 fold enrichment (6-mer frequency, TF over GST control) with ELK3.

With CCCAAT, the binding signal in the test with FLI1 was 1.23 fold enrichment (6-mer frequency, TF over GST control); with ELK1, 1.29 fold enrichment (6-mer frequency, TF over GST control); in the test with GABPA, 1.35 fold enrichment (6-mer frequency, TF over GST control); in the test with ERG it was 1.24 fold enrichment (6-mer frequency, TF over GST control); with ELF1 it was 1.29 fold enrichment (6-mer frequency, TF over GST control); in the test with EHF, 1.22 fold enrichment (6-mer frequency, TF over GST control). The binding signal with SPI1 is 1.28 fold enrichment (6-mer frequency, TF over GST control); with SPIB it was 1.21 fold enrichment (6-mer frequency, TF over GST control); with ELK3 it was 1.22 fold enrichment (6-mer frequency, TF over GST control).
